KB-V1 MDR tox = qHTS assay for MDR1-selective chemotherapeutics: Primary screen using the drug-selected MDR subline cells KB-V1 | AID 1347076, 2019 | KB-V1 MDR cells viability, CellTiter-Glo, 72 h | Potency, µM (series often up to 46.1 µM), usual class: cytotoxic | 400,000 compounds, 3.4% hits; also: potency is read from the fitted curve at half-maximal effect; % is scaled to controls: 0 for no effect and ±100 for the full control effect; nearly all actives have a fitted effect of over 60% in size
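Luminescent ATP read-out (CellTiter-Glo, 10 min) measures survival of drug-selected KB-V1 MDR cells after 72 h, 37 degrees C compound exposure. Medium: phenol-red-free DMEM, 10% FBS. Values from fitted concentration-response curves.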
KB-3-1 tox = qHTS assay for MDR1-selective chemotherapeutics: Primary screen using the parental adenocarcinoma cell KB-3-1. KB-3-1 viability, CellTiter-Glo ATP luminescence, 72 h. Potency, µM (series often up to 46.1 µM), actives largely listed as cytotoxic. 400,000 compounds, 1.4% hits. AID 1347075, 2019; also: potency is read from the fitted curve at half-maximal effect; % is scaled to controls: 0 for no effect and ±100 for the full control effect; nearly all actives have a fitted effect of over 60% in size
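Cells are dispensed, compounds pinned in, plates held at 37 °C for 72 h, then CellTiter-Glo is added and luminescence read after 10 minutes. Cell line: parental KB-3-1 in phenol-red-free DMEM, 10% FBS.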
MCF10A rerep = A quantitative high throughput screen for small molecules that induce DNA re-replication in MCF 10a normal breast cells; MCF 10A DNA re-replication, Hoechst nuclear intensity, 48 h; 350,000 compounds, 2.9% hits; Potency, µM (titrated, usually from 46.1 µM), for inactives: top-dose activity, positive = re-replication, hits mostly activators; AID 624296, 2012; also: potency is read from the fitted curve at half-maximal effect; % of control where 0% means no effect; nearly all actives have a fitted effect of over 50% in size
IL-1B inflam inh = qHTS for Inhibitors of Inflammasome Signaling: IL-1-beta AlphaLISA Primary Screen. activity change, % at 57.5 µM. 360,000 compounds, 4.7% hits. THP-1 LPS/ATP IL-1B secretion, AlphaLISA, 16 h; hits give low values; in the data active = activity change below about -50%; inconclusive = mostly about -30% to -49%; also: % is scaled to controls: 0 for no effect and ±100 for the full control effect
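THP-1 cells pretreated 1 hr with compounds (up to 57.5 uM final), then stimulated with LPS (250 ng/mL final) plus ATP (1.25 mM final); secreted IL-1B measured by AlphaLISA after 16 hr, decreased signal indicating inhibition.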
SW480 rereplic = A quantitative high throughput screen for small molecules that induce DNA re-replication in SW480 colon adenocarcinoma cells; SW480 DNA re-replication, Hoechst DNA content imaging, 48 h; Potency, µM (highest dose often 46.1 µM), inactives show at the top dose re-replication activation, usual class: activators; 340,000 compounds, 1.8% hits; AID 624297, 2012; also: potency is read from the fitted curve at half-maximal effect; % of control where 0% means no effect; nearly all actives have a fitted effect of over 55% in size
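Readout is total intensity of Hoechst-stained nuclei, excited at 405 nm and collected at 500-530 nm. Compound treatment lasted 48 hr at 37 C in 5% CO2 before staining.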
* hit, by the source's call; i = inactive; ? = inconclusive; / = no result given; ! = not confirmed by another sample; [ ] = another dose, or the depositor's remark. This is a sample that favours compounds with a hit; in the whole collection about 9.9% have one here. Unless noted, calls follow the shape of the dose curve; as a rule, active = well fitted curve in the direction sought with a large enough effect; inconclusive = small, poorly fitted or top-dose-only effect, or another doubt; inactive = no such curve, though single readings can be large; an effect the other way counts as inactive or inconclusive.

SMILES	KB-V1 MDR tox	KB-3-1 tox	MCF10A rerep	IL-1B inflam inh	SW480 rereplic
CC(C)c1ccc(NC(=O)Cn2cc(S(=O)(=O)Cc3ccccc3Cl)c3ccccc32)cc1	?	i	/	/	/
O=C1NCN(c2ccccc2)C12CCN(CCCC(c1ccc(F)cc1)c1ccc(F)cc1)CC2	?	?	26.6µM*!	-16.0	?
CCOc1ccccc1NC(=O)C(=O)N/N=C/c1ccc([N+](=O)[O-])cc1	i	i	-0.1%	-19.6	-2.6%
Cc1cccc(NC(=O)N2CCCC2C(=O)Nc2ccccc2)c1 (stereo not drawn)	i	i	-0.8%	2.9	?
C=CCn1c(=O)c(C(=O)Nc2ccccc2C)c(O)c2ccccc21	?	?	18.4µM*	14.0	3.7%
COc1cc(C(=O)Nc2nc3ccccc3s2)ccc1OCc1c(C)noc1C	i	?	?	-16.3	16.4µM*
CCOC(=O)c1c(C)n(C(=O)c2ccco2)c(=O)n1C(=O)c1ccco1	i	i	7.7%	-68.3*	-3.5%
COCCNC(=O)c1ccc(-c2nc(CN3CCc4ccccc43)c(C)o2)cc1	10.3µM*	?	/	/	/
O=c1[nH]c2cc3ccccc3cc2nc1-c1nnnn1C1CCCC1	i	5.8µM*	/	0.0	/
COc1ccc(-c2nc(C#N)c(N3CCCCC3)o2)cc1	i	i	8.7%	-11.3	7.1%
COc1cc(C(=O)Nc2sc3c(c2C(=O)NCc2ccco2)CCCC3)cc(OC)c1OC	i	i	18.4µM*	?	-3.1%
CC(C)Oc1ccc(CNC(=O)c2cc3cccc4c3n2CC(C)S4)cc1 (stereo not drawn)	i	i	/	/	/
Clc1cc2cccnc2c2ccccc12	i	i	-9.1%	14.7	-7.0%
CCOC(=O)c1c(CN2CCOCC2)oc2ccc(OC)cc12	16.4µM*	i	1.4%	-4.1	-1.0%
CC(NCc1cc(Br)ccc1OCC(N)=O)C12CC3CC(CC(C3)C1)C2 (stereo not drawn)	i	i	?	-61.2*	26.9%
O=C1NC(=S)S/C1=C/c1ccc(N2CCOCC2)o1	i	i	?	12.2	?
COc1cc2c(cc1OC)C(COc1ccccc1OC)N(C(=O)COc1ccc(Cl)cc1)CC2 (stereo not drawn)	20.6µM*	i	/	/	/
Cc1cc(=O)oc2c(C(=O)/C=C/c3ccccc3)c(O)ccc12	?	i	?	9.6	-2.1%
CC(C)N1C/C(=C/c2cccnc2)C(=O)/C(=C/c2cccnc2)C1	14.6µM*	?	1.16µM*	-104.1*	?
C=CCc1ccccc1OCCSc1nc(-c2ccccc2F)nc2cc(=O)[nH]n12	i	i	/	/	/
CCCN1CCc2c(sc3nc(SCC)n(-c4ccccc4)c(=O)c23)C1	i	i	?	-10.7	4.7%
O=C(Nc1ccccc1)C1=C[C@@H](c2ccccc2)C[C@@H](OCc2ccc(CO)cc2)O1	i	i	29.1%	13.7	10.4%
COc1ccc(-c2cnc(C)o2)cc1S(=O)(=O)Nc1ccc(F)cc1F	i	i	/	/	/
CCNc1nc(OC)nc(SCC(=O)Nc2ccccc2)n1	i	?	6.6%	25.8	8.0%
CCNC(=O)c1c(NC(=O)c2cc(-c3cc(C)ccc3O)n[nH]2)sc2c1CCCC2	i	i	?	8.6	?
COc1ccc(NS(=O)(=O)c2cc(NC(=O)[C@@H](NC(=O)c3ccccc3)C(C)C)ccc2C)cc1	?	8.2µM*	18.4µM*	14.9	?
OC[C@H]1O[C@H](c2nc(-c3nc(-c4cccs4)no3)cs2)C[C@@H]1O	i	i	/	-79.6*	/
COc1cc(CNC(=O)c2sc3ncccc3c2-n2cccc2)cc(OC)c1OC	i	i	/	/	/
COc1ccccc1NC(=O)c1ccccc1NS(=O)(=O)c1cccs1	i	i	-23.6%	11.9	-32.4%[1.84 µM]
COc1ccc2c(Sc3ccc(C)cc3)c(C(=O)NCC(C)c3ccccc3)[nH]c2c1 (stereo not drawn)	i	i	/	/	/

Source: PubChem
